Source: PubChem
This is a sample that favours compounds with a hit; in the whole collection about 3% have one here.
TexasRed fluor: alters Texas Red total fluorescence, flagging assay interference | hit rate 0.29% among 280,000 | AID 1479 | TRb/SRC2 Texas Red total fluorescence interference | Potency, µM (highest dose often 106 µM); active = well fitted curve in either direction with a large enough effect; inconclusive = small, poorly fitted or top-dose-only effect
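Human TRβ ligand-binding domain (0.6 uM) and Texas Red SRC2 peptide (20 nM) in Tris buffer with 1 uM T3 and 5% DMSO were incubated with pinned compound for 5 hr at ambient temperature. Total fluorescence was computed as S + 2P (555/632 nm).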
Tau FP inhib: blocks human tau fibril formation measured by polarization; Potency, µM (titrated, usually from 57.7 µM), usual class: inhibitors; K18 P301L tau heparin fibrillization, Alexa594 FP, 6 h; P10636; AID 1468; hit rate 0.39% among 280,000; also: nearly all actives have a fitted effect of over 55% in size
Target sequence (P10636 561-689 P618L limits assumed): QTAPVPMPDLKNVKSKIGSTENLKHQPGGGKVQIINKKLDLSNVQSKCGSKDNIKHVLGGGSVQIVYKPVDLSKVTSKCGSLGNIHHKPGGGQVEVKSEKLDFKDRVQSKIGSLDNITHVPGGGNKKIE
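Steps: dispense K18 P301L tau (15 uM plus 0.24 uM Alexa 594 tracer, final) in pH 7 sodium acetate; add compound; add heparin (20 uM final); incubate 6 hr, 37 C; add ThT (30 uM final); after 1 hr ambient, read FP.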
TRb-SRC2 inh: TRbeta-SRC2 interaction inhibition; Potency, µM (top dose mostly 106 µM), actives largely listed as inhibitors; TRbeta-SRC2 peptide binding, fluorescence polarization; receptor liganded with 1 µM T3; hit rate 0.065% among 280,000; P10828; also: nearly all actives have a fitted effect of over 50% in size
Target sequence (P10828 whole entry, looked up): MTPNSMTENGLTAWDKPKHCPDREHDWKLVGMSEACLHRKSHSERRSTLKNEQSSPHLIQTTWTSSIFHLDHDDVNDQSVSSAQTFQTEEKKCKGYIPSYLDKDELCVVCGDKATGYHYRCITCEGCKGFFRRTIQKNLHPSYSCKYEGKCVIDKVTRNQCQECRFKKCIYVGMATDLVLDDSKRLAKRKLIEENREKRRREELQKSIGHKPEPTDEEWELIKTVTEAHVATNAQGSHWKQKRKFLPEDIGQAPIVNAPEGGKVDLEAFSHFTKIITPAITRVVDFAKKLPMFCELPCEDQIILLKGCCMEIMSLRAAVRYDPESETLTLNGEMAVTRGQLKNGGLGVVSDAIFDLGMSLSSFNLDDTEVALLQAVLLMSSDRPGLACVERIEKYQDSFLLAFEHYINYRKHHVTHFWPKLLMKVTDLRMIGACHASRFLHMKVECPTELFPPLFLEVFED
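Assay buffer: 20 mM Tris-HCl, 100 mM NaCl, 10% glycerol, 1 mM EDTA, 0.01% NP-40, 1 mM DTT, 1 uM T3, 5% DMSO; TRb LBD 0.6 uM, Texas Red SRC2 20 nM; FP after 5 hr.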
Tau ThT inhib: blocks human tau fibril formation measured by thioflavin T; P10636; recombinant tau K18 P301L, heparin-induced fibrillization, ThT fluorescence; Potency, µM (doses to about 57.4 µM), actives largely listed as inhibitors; hit rate 2.1% among 270,000; AID 1460; also: nearly all actives have a fitted effect of over 55% in size
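Recombinant human tau K18 fragment […] carrying P301L, 15 uM unlabeled plus 0.24 uM Alexa 594-labeled, was fibrillized with 20 uM heparin in 100 mM sodium acetate pH 7 for 6 hr at 37 C; 30 uM ThT fluorescence read after 1 hr.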
Tau fluor cs: counter-screen for tau fibril formation inhibitors | hit rate 0.93% among 280,000 | AID 1463 | Potency, µM (doses to about 57.7 µM) | tau K18 P301L Alexa594 fluorescence, heparin fibrillization; also: nearly all actives have a fitted effect of over 55% in size
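Human tau K18 P301L (15 uM unlabeled, 0.24 uM Alexa 594-labeled) in 100 mM sodium acetate pH 7 with 20 uM heparin, 6 hr at 37 C. ThT 30 uM added, 1 hr ambient; Alexa 594 FP and total fluorescence read at 555/632 nm.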
Large screens that a line does not name were inactive; [ ] = remark or other dose. Unless noted, calls follow the shape of the dose curve; as a rule, active = well fitted curve in the direction sought with a large enough effect; inconclusive = small, poorly fitted or top-dose-only effect, or another doubt; inactive = no such curve, though single readings can be large; an effect the other way counts as inactive or inconclusive.

COc1ccc(N2C(=O)[C@@H]3[C@H](C2=O)[C@H]2c4ccccc4C=CN2[C@@H]3C(=O)Nc2ccccc2)cc1	Tau ThT inhib inconclusive, Tau fluor cs inconclusive
CCCN(Cc1cccs1)C(=O)Nc1cc(C)ccc1OC	none
CC(C)CNc1cc(N2CCCC2)ccc1[N+](=O)[O-]	Tau ThT inhib inconclusive (no result: TexasRed fluor, TRb-SRC2 inh)
C[C@H](N)CCP(=O)(O)O	none
Cc1ccc(-c2nn(C)c(=O)c3ccccc23)cc1CO	none
Nc1nc(SCc2ccc([N+](=O)[O-])cc2)c2ncn([C@@H]3O[C@H](CO)[C@H](O)[C@H]3O)c2n1	none
Cc1ccc(CNC(=O)C2CCCN(S(=O)(=O)c3cccc4nsnc34)C2)cc1 (stereo not given)	none
Cc1ccc(-c2cc3c(nn2)-c2ccccc2C3=O)cc1	none (no result: Tau ThT inhib)
Cc1ccc(C)c(Nc2nnc(-n3nc(C)cc3C)c3ccccc23)c1	none
CCC(C(=O)OCC(=O)Nc1ccc(C(N)=O)cc1)c1ccccc1 (stereo not given)	none
COc1ccc(N(C(=O)c2cccc([N+](=O)[O-])c2)S(=O)(=O)c2cccs2)cc1	Tau ThT inhib inconclusive, Tau fluor cs inconclusive
O=C(Nc1ccc(F)c(Cl)c1)N1CC=C(c2c[nH]c3ccccc23)CC1	Tau FP inhib inconclusive, Tau ThT inhib 6.3µM, Tau fluor cs 7.9µM[quencher]
O=[N+]([O-])c1ccccc1NCc1c(O)ccc2ccccc12	Tau ThT inhib inconclusive, Tau fluor cs 13µM[quencher]
O=C(Nc1ccc(Cl)cc1)Nc1nc(-c2ccccc2O)cs1	Tau FP inhib inconclusive, Tau fluor cs 3.5µM[quencher]
CCN1C(c2ccccc2)=C(c2ccccc2)S/C1=C/C=C1\SC(=S)N(C)C1=O	TexasRed fluor 18µM[fluorescent], TRb-SRC2 inh inconclusive, Tau ThT inhib inconclusive, Tau fluor cs 3.2µM[fluorescent]
Cc1ccc(C(=O)Nc2ccccc2)cc1S(=O)(=O)Nc1ccccc1	Tau FP inhib inconclusive, Tau fluor cs inconclusive
C/C(=N\OCc1nc2ccccc2c(=O)n1/N=C/c1cc([N+](=O)[O-])ccc1O)c1ccccc1	Tau fluor cs 14µM[quencher] (no result: Tau ThT inhib)
O=C(NNC(=S)Nc1ccc(Cl)c(Cl)c1)c1cccc([N+](=O)[O-])c1	Tau FP inhib inconclusive, Tau fluor cs 1.8µM[quencher] (no result: Tau ThT inhib)
Cc1cccc2c1NC(=O)/C2=C\C(=O)c1cccs1	Tau ThT inhib 22.4µM
CCOc1ccc(/C=C2/SC(=O)NC2=S)cc1	Tau ThT inhib 3.2µM, Tau fluor cs inconclusive
CCOC(=O)c1c(C)[nH]c(N=Nc2cccc(OC)c2)c1C	Tau ThT inhib 5µM, Tau fluor cs inconclusive
COC1=CC(=O)C=C(OC)C1=O	Tau FP inhib 22.4µM, Tau ThT inhib 10µM, Tau fluor cs inconclusive
O=C(CSC1=NCCS1)NC(c1ccccc1)c1ccccc1	Tau FP inhib inconclusive, Tau ThT inhib 16µM
O=C(/C=C/c1ccc(O)c(O)c1)c1ccc(O)cc1O	none (no result: Tau FP inhib, Tau ThT inhib, Tau fluor cs)
O=[N+]([O-])c1ccc(O)c(C2=NNC(c3ccccc3F)C2)c1 (stereo not given)	Tau ThT inhib 15.8µM
CCOC(=O)c1ccc(CN(Cc2ccc(C)cc2)S(=O)(=O)c2ccc(NC(C)=O)cc2)cc1	Tau FP inhib 11µM, Tau fluor cs inconclusive
N#Cc1cccc(NC(=O)COC(=O)c2ccccc2Sc2ccccc2C#N)c1	Tau FP inhib 16µM, Tau fluor cs inconclusive
COC(=O)C1CCN(Cc2ccc(OCCCN3CCN(c4ccc([N+](=O)[O-])cc4)CC3)cc2)CC1	Tau ThT inhib 3.98µM
COc1cc2c(cc1OC)C1C(=O)c3ccc4c(c3OC1CO2)C=CC(C)(C)O4 (stereo not given)	Tau fluor cs inconclusive
COC(=O)c1cccc(N2C(=O)C(Cl)=C(N3CCOCC3)C2=O)c1	Tau FP inhib 28µM, Tau ThT inhib 14µM, Tau fluor cs inconclusive
COc1cc(C(c2c(C)[nH][nH]c2=O)c2c(C)[nH][nH]c2=O)ccc1OC(=O)c1cccc([N+](=O)[O-])c1	TRb-SRC2 inh inconclusive, Tau ThT inhib inconclusive, Tau fluor cs inconclusive
CCn1c(C)nc2cc(C(=O)N/N=C/c3ccc(N4CCOCC4)cc3)ccc21	Tau ThT inhib 8.9µM
COC(=O)C1(C(=O)OC)CC2=C[C@H](CC2=O)Cc2ccccc2[C@@H]1C[N+](=O)[O-]	none
O=[N+]([O-])c1ccc(N2CCN(C(=S)Nc3ccc(F)cc3)CC2)cc1	Tau ThT inhib inconclusive, Tau fluor cs inconclusive
Cc1nc(NC(=O)CC(C)C)sc1-c1csc(Nc2ccc(Cl)cc2Cl)n1	Tau ThT inhib inconclusive, Tau fluor cs 22µM[quencher]
O=[N+]([O-])c1ccc(O)c(/C=N/n2cnc3ccccc32)c1	Tau ThT inhib inconclusive
CC[C@H](C)[C@H](NC(=O)[C@H](C)NC(=O)[C@H](Cc1cnc[nH]1)NC(=O)[C@@H]1CCCN1C(=O)CNC(=O)[C@H](CC(C)C)NC(=O)[C@H](CC(C)C)NC(=O)[C@H](Cc1ccc(O)cc1)NC(=O)CNC(=O)[C@H](C)NC(=O)[C@H](CO)NC(=O)[C@H](CC(N)=O)NC(=O)[C@H](CC(C)C)NC(=O)[C@@H](NC(=O)[C@H](Cc1c[nH]c2ccccc12)NC(=O)CN)[C@@H](C)O)C(=O)N[C@@H](CC(=O)O)C(=O)N[C@@H](CC(N)=O)C(=O)N[C@@H](Cc1cnc[nH]1)C(=O)N[C@@H](CCCNC(=N)N)C(=O)N[C@@H](CO)C(=O)N[C@@H](Cc1ccccc1)C(=O)N[C@@H](CO)C(=O)N[C@@H](CC(=O)O)C(=O)N[C@@H](CCCCN)C(=O)N[C@@H](Cc1cnc[nH]1)C(=O)NCC(=O)N[C@@H](CC(C)C)C(=O)N[C@H](C(N)=O)[C@@H](C)O	none (no result: Tau FP inhib, Tau ThT inhib, Tau fluor cs)
CCOC(=O)c1c(S(=O)(=O)N2CCCC(C(=O)N3CCN(c4cccc(C)c4C)CC3)C2)c(C)n(C)c1C (stereo not given)	Tau ThT inhib inconclusive
CCOC(=O)N1CCN(c2cc(NCCC(=O)O)c3c4c(onc24)-c2ccccc2C3=O)CC1	TexasRed fluor 12.6µM[fluorescent], Tau FP inhib 31.6µM, TRb-SRC2 inh 28.2µM, Tau ThT inhib 11.2µM, Tau fluor cs inconclusive
Cc1nc2c(-c3ccc(F)cc3)c(C)nn2c(C)c1CCC(=O)NCc1cccc(Cl)c1	none
Cc1ccc2nc(CSc3nc(C)ccc3C#N)[nH]c2c1	Tau ThT inhib 11.2µM, Tau fluor cs inconclusive
Cn1nc([N+](=O)[O-])c(C(C#N)c2ccccn2)c(Cl)c1=O (stereo not given)	Tau FP inhib inconclusive, Tau ThT inhib 8.9µM, Tau fluor cs 13µM[quencher]
CCCCN(CC)CCCNC(=O)C1CCN(c2nc3ccc(CC)cc3s2)CC1	Tau FP inhib inconclusive
C/C=C(\C)C(=O)O[C@H]1C[C@@]2(C)CCC(C(C)C)C2(O)CC[C@@]1(C)O (stereo not given in full)	Tau ThT inhib inconclusive
Cc1ccccc1C(=O)Nc1ccccc1OCc1cc(=O)n2ccccc2n1	none
COC(=O)CC1Oc2ccc(Cl)cc2-n2cc(-c3ccc(C)cc3)nc21 (stereo not given)	TexasRed fluor 22.4µM[quencher]
CN(c1ccc(O)cc1)c1nc(-c2ccccc2)cs1	Tau FP inhib inconclusive, Tau ThT inhib inconclusive, Tau fluor cs 15.8µM[quencher]
O=C(CSc1nccn1-c1ncc(C(F)(F)F)cc1Cl)c1ccc(Cl)cc1	Tau FP inhib inconclusive, Tau ThT inhib 17.8µM
Cc1ccc2c(c1)S/C(=C/c1ccc[n+](C)c1)N2CCO	Tau ThT inhib inconclusive
Cc1ccccc1N1C(S)=C(C#N)C(=O)NC1c1cccs1 (stereo not given)	Tau FP inhib inconclusive, Tau ThT inhib inconclusive
CCc1ccc(C(=O)/C=C/c2ccc([N+](=O)[O-])o2)cc1	Tau FP inhib inconclusive, Tau ThT inhib 8.9µM, Tau fluor cs inconclusive
Oc1cccc(Nc2nc(O)c(/C=C3\C=Nc4ccccc43)s2)c1	Tau ThT inhib 3.98µM, Tau fluor cs 11.2µM[quencher]
CC(=O)c1ccc(NC(=O)CSC2=Nc3ccccc3N=C(c3ccc(F)cc3)C2)cc1	Tau FP inhib inconclusive
CCN(CC)CCN1c2ccccc2Sc2ccc3ccccc3c21	Tau ThT inhib inconclusive, Tau fluor cs inconclusive
O=C(N/N=C/c1ccncc1)C1CC1(c1ccccc1)c1ccccc1 (stereo not given)	Tau ThT inhib inconclusive, Tau fluor cs inconclusive
COc1ccc(-c2ccc3c(N)c(C(=O)NC(C)C)sc3n2)cc1OC	Tau FP inhib inconclusive, Tau ThT inhib 10µM, Tau fluor cs 17.8µM[quencher]
CN(C)c1ccc(C(=N)c2ccc(N(C)C)cc2)cc1	none (no result: Tau FP inhib, Tau ThT inhib, Tau fluor cs)
CN(C)c1ccc(-c2ccc3ncnc(NCc4ccccc4)c3c2)cc1	Tau FP inhib inconclusive, Tau ThT inhib inconclusive, Tau fluor cs 10µM[quencher]
Nc1ccc(N=Nc2ccc(N)cc2)cc1	Tau ThT inhib 11.2µM
